Test [1] in a line: qHTS for Inhibitors of Plasmodium falciparum (GB4) proliferation (AID 504315). Further: nearly all actives have a fitted effect of over 50% in size. Further: potency means the concentration at half of the fitted maximal effect. A digest of the protocol:
(§1)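 Erythrocytes infected with P. falciparum line (0.3% parasitemia, 2.5% hematocrit final) incubated with compounds 72 h at 37 °C, 5% CO2; SYBR Green lysis buffer added, fluorescence read next day. Normalized to 0.29 uM artemisinin and DMSO.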

The target of test [2] is Atrial natriuretic peptide receptor 1 (Homo sapiens) (UniProt P16066). Kind of test: Natriuretic polypeptide receptor (hNpr1) antagonism - Pilot CMLD screen (AID 1347052; calls by dose curve;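 further: HEK293 cells with hNpr1 stimulated by hNppA peptide at 0.1 nM; cGMP level read as GloSensor luciferase luminescence after agonist stimulation; series mostly up to about 9.2 µM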).
Test [3] is described as follows: qHTS for Inhibitors of Plasmodium falciparum (7G8) proliferation (AID 504316). Further: nearly all actives have a fitted effect of over 65% in size. Further: potency means the concentration at half of the fitted maximal effect. In short, it runs like this:
as §1

Test [4] is described as follows: qHTS for Inhibitors of Plasmodium falciparum (HB3) proliferation (AID 504318). Further: nearly all actives have a fitted effect of over 60% in size. Further: potency means the concentration at half of the fitted maximal effect. In short, it runs like this: as §1
On the technique in general: In qHTS, concentration-response curves come from the screen itself.

Test [5] in a line: qHTS for Inhibitors of Plasmodium falciparum (CP250) proliferation (AID 504320). Further: potency means the concentration at half of the fitted maximal effect. In short, it runs like this:
as §1

Results filed as inconclusive are left out. Activity calls are given as the source filed them. Unless noted, the call rests on the fitted dose curve; in most records, active means well fitted curve in the direction sought with a large enough effect; inconclusive means small, poorly fitted or top-dose-only effect, or another doubt; inactive means no such curve, though single readings can be large; an effect the other way counts as inactive or inconclusive.

Atrial natriuretic peptide receptor 1 (Homo sapiens), sequence (P16066 whole entry, looked up): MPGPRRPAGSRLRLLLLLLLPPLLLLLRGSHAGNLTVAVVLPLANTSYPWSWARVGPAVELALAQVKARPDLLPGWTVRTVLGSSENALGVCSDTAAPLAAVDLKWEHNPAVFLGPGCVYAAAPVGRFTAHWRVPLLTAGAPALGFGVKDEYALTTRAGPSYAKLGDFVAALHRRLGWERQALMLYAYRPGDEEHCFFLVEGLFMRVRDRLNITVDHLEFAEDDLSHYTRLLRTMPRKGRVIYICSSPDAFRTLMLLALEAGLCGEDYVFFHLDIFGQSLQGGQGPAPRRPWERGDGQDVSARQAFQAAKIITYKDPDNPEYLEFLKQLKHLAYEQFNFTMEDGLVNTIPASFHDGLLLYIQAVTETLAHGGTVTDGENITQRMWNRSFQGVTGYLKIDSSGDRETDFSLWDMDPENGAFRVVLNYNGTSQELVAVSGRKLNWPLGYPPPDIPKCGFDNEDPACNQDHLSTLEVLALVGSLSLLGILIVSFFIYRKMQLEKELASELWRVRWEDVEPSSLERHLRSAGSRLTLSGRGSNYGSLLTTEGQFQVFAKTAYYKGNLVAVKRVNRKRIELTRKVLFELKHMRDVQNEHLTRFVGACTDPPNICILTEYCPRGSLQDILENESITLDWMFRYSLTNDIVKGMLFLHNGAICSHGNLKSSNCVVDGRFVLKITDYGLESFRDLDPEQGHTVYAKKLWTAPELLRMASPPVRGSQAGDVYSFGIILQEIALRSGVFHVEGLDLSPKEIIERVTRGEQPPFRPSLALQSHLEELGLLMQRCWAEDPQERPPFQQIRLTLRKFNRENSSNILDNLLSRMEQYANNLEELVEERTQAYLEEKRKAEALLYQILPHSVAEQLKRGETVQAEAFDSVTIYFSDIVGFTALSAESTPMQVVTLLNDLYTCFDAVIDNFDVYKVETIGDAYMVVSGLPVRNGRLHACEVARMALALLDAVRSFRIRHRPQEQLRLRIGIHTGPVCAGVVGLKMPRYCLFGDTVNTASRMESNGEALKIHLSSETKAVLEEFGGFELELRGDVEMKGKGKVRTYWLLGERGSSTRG

As for `COC(=O)N[C@@H](C=Cc1ccccc1)C(C(=O)OC)=C(C)NCc1ccccc1`, the Potency in test [1] was 1.69 µM (active). The Potency entry in test [2] was “inactive”.

In the case of `C#CCN1C(=O)CC[C@@]23C1=NC(C(=O)OC)=C(C(=O)OC)[C@@H]2N(Cc1ccccc1)c1ccccc13`, the Potency result in test [1], in test [3], in test [4] and in test [2] was “inactive” throughout.

For the compound `COC(=O)[C@@]1(Cc2ccccc2-c2ccco2)C=C[C@H](C)[C@@H](c2ccccc2)N1C(=O)C(F)(F)F`, the Potency result in test [1], in test [3], in test [4] and in test [2] was “inactive” each time.

As for `COc1cccc([C@H]2Oc3ccc(OC)cc3C(=NO[C@@H](C)c3cn([C@H](CO)Cc4ccccc4)nn3)[C@H]2O)c1`, the Potency result in test [1], in test [3], in test [4], in test [5] and in test [2] was “inactive” in each case.

Take `CCN1C(=NCc2cc(OC)c(OC)c(OC)c2)N[C@@H](c2ccccc2)[C@H](C(=O)OC)[C@H]1C`: the Potency entry in test [1], in test [3], in test [4] and in test [2] was “inactive” throughout.

On to `COC(=O)[C@@H]1CC[C@H](C)[C@@H](c2ccc(C)cc2)N1C(=O)c1ccc(C=NOC[C@@H](O)COCc2ccco2)cc1`, for which the Potency result in test [1] and in test [2] was “inactive” throughout.

In the case of `CC(=O)OC[C@H]1O[C@H](C#Cc2ccccc2Cl)C=C[C@H]1OC(C)=O`, the Potency entry in test [1], in test [3], in test [4] and in test [2] was “inactive” throughout.

As for `CC(C)CON=C1C[C@@H](O)[C@@H](O)[C@@H]2[C@H]3C(=O)N(c4ccc(F)cc4F)C(=O)[C@@H]3CC[C@H]12`, the Potency entry in test [1], in test [3], in test [4], in test [5] and in test [2] was “inactive” in each case.

As to `c1ccc(CCc2nc(-c3ccccc3)oc2Nc2ccc3ccccc3c2)cc1`, the Potency result in test [1], in test [3], in test [4], in test [5] and in test [2] was “inactive” each time.

Take `CCOC(=O)C1=CN(CCc2cn(Cc3ccccc3)nn2)C(=O)NC1c1ccccc1` (stereo not given): the Potency entry in test [1], in test [3], in test [4], in test [5] and in test [2] was “inactive” in each case.

With `COC(=O)NCC=Cc1nc(CCCO)co1`, the Potency entry in test [1], in test [3], in test [4], in test [5] and in test [2] was “inactive” in each case.

Take `C#CCCOC(=O)N1C2=NC(C(=O)OC)=C(C(=O)OC)[C@@H]3Nc4ccccc4[C@]23C[C@H]1C(=O)OC`: the Potency result in test [1], in test [3], in test [4], in test [5] and in test [2] was “inactive” throughout.

For `COc1cccc(CO[C@H]2C=C[C@@H](c3ccccc3)O[C@H]2CBr)c1`, the Potency result in test [1], in test [3], in test [4], in test [5] and in test [2] was “inactive” each time.

With `CCN1C(=NCCCOC(C)C)NC(c2ccccc2)C(C(=O)OC)=C1C` (stereo not given), the Potency entry in test [1], in test [3], in test [4], in test [5] and in test [2] was “inactive” each time.

On to `Cc1cc2c(c(=O)n1Cc1ccccc1)[C@H]1O[C@](CCCCN3C(=O)c4ccccc4C3=O)(Cc3ccccc31)O2`, for which the Potency in test [1] is 1.9 µM (active); in test [3] it was 1.69 µM (active); in test [4], 1.69 µM (active); in test [5], 1.35 µM (active). The Potency result in test [2] was “inactive”.

Turning to `COC(=O)NC(c1ccccc1)c1c[nH]c2ccc(OC)cc12` (stereo not given), the Potency entry in test [1], in test [3], in test [4], in test [5] and in test [2] was “inactive” in each case.

Take `CCCCCCCC=CC1=CC2(C)CC1(C)C(CCCCCCC)CC2=O` (stereo not given): the Potency result in test [1], in test [3], in test [4], in test [5] and in test [2] was “inactive” in each case.

With `COc1ccc2c(c1)CO[C@H]([C@H](O)COC(C)=O)[C@H]2C=Cc1ccccc1`, the Potency entry in test [1], in test [3], in test [4], in test [5] and in test [2] was “inactive” in each case.

For the compound `C=CCO[C@@H]1C=C[C@@H](c2ccccc2)O[C@@H]1COC`, the Potency result in test [1], in test [3], in test [4], in test [5] and in test [2] was “inactive” in each case.

Consider `CCN1C(=O)NC(CCc2ccccc2)C(C(C)=O)=C1C` (stereo not given), for which the Potency entry in test [1], in test [3], in test [4], in test [5] and in test [2] was “inactive” throughout.

Turning to `C#CCCCON=C1C[C@@H](O)[C@H](O)[C@H]2[C@@H]3C(=O)N(C[C@@H]4CCCO4)C(=O)[C@@H]3CC[C@H]12`, the Potency result in test [1], in test [3], in test [4], in test [5] and in test [2] was “inactive” throughout.

For `Cc1cc(F)ccc1O[C@H]1C=C[C@@H](c2ccc3c(c2)OCO3)O[C@H]1CO`, the Potency result in test [1], in test [3], in test [4], in test [5] and in test [2] was “inactive” in each case.

With `CC1(OC(=O)CCc2ccccc2)C(=O)C=C2C=C(c3ccsc3)OC=C2C1=O` (stereo not given), the Potency result in test [1], in test [3], in test [4], in test [5] and in test [2] was “inactive” throughout.

Regarding `COC(=O)C1=C(C)[C@@H](O)[C@@H](C)[C@](C)(c2cc(OC)c(C)c(OC)c2COc2ccccc2)O1`, the Potency entry in test [1], in test [3], in test [4], in test [5] and in test [2] was “inactive” in each case.

Regarding `C[C@@H]1CC[C@H]2C(=O)N(Cc3ccccc3)C[C@@H](O)CN2[C@@H]1c1cccc(Br)c1`, the Potency entry in test [1], in test [3], in test [4], in test [5] and in test [2] was “inactive” each time.

Take `COCCN1C(=O)CC[C@@]23C1=NC(C(=O)OC)=C(C(=O)OC)[C@@H]2N(C)c1ccccc13`: the Potency entry in test [1], in test [3], in test [4], in test [5] and in test [2] was “inactive” each time.

For `C=CCOC(=O)N[C@H](c1ccccc1)C(C(C)=O)C(C)=O`, the Potency result in test [1], in test [3], in test [4], in test [5] and in test [2] was “inactive” in each case.

The record behind these values is PubChem BioAssay (NCATS).
